Bioassay records as filed in PubChem.
Only some compounds are listed: those with a hit (about 1.6% of all), similar ones and a draw of the others.
MEX-5 binding: C. elegans MEX-5 TCR-2 RNA binding activity. Q9XUB2. MEX-5/FITC-TCR2 RNA binding, fluorescence polarization; active compounds read low. activity score (negative = inhibition of binding), % at 10 µM. hit rate 0.38% among 300,000;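 active = inhibition past about -25% in most replicates, and total fluorescence under double the plate's negative control median, limit read from the data; inconclusive = replicates evenly split on the limit, or fluorescence at least double controls; inactive = too little inhibition in most replicates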
Fam108B inh: blocks mouse Fam108B hydrolase in RBBP9 counter-screen | recombinant Fam108B, FP-Rh probe fluorescence polarization | inhibition, % at 9.51 µM | hit rate 0.33% among 300,000;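 active = inhibition above the screen mean inhibition plus 3 SD, computed separately per campaign, cut at about 18% in these data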;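 note: inhibitors lower polarization as less probe binds the enzyme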
LYPLA2 counter: counter-screen for PME1 inhibitors: inhibitors of human LYPLA2. AID 2177. inhibition, % at 5.9 µM. O95372. recombinant LYPLA2, FP-Rh probe fluorescence polarization. hit rate 0.38% among 320,000;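 active = inhibition above the screen-wide mean plus 3 SD, limit set per campaign, cut at about 26% in these data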
PME-1 primary: blocks human protein phosphatase methylesterase 1; Q9Y570; recombinant PME-1, FP-Rh probe fluorescence polarization; inhibition, % at 5.9 µM; hit rate 0.53% among 320,000; AID 2130;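 active = inhibition above the campaign mean of all compounds plus 3 SD, cut at about 26% in these data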;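 note: competitive labeling of PME-1 active site by serine hydrolase directed probe; inhibitors block probe labeling so polarization falls and inhibition rises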
LYPLA1 counter: LYPLA1 (human) inhibition in PME1 counter-screen; O75608; recombinant LYPLA1, FP-Rh probe fluorescence polarization; inhibition, % at 5.9 µM; hit rate 0.16% among 320,000; AID 2174;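 active = inhibition above the mean of all tested compounds plus 3 SD, set per campaign, cut at about 14% in these data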;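 note: inhibitors block serine hydrolase probe labeling of LYPLA1 so polarization falls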
PREPL inh: human PREPL enzyme inhibition | hit rate 0.68% among 320,000 | Q4J6C6 | inhibition, % at 5.96 µM | recombinant PREPL, fluorescence polarization activity-based probe; in the data active = inhibition above about 43%
Target sequence (Q4J6C6 whole entry, looked up): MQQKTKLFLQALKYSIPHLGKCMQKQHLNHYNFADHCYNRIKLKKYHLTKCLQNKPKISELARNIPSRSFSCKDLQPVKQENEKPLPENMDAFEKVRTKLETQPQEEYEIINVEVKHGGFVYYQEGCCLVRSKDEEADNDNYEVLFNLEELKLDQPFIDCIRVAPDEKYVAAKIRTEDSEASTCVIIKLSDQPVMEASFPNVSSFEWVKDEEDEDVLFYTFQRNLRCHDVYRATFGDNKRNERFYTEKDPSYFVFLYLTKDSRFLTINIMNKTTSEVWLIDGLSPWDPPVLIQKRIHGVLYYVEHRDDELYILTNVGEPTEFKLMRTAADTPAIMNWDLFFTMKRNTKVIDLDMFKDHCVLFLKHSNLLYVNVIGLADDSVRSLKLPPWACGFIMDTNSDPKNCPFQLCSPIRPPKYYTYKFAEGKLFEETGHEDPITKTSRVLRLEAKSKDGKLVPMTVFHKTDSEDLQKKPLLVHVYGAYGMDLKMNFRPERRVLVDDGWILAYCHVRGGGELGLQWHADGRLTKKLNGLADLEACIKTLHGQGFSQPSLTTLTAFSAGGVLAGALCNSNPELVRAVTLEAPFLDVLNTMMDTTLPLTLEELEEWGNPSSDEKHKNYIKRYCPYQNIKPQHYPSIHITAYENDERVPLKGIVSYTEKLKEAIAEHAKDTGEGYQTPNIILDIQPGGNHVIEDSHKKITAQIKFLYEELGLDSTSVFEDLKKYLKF
Fam108b confirm: confirmation of mouse Fam108b serine hydrolase inhibitors; shares compounds with Fam108B inh; recombinant Fam108b, FP-Rh probe fluorescence polarization; inhibition, % at 9.51 µM; hit rate 44% among 930;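 active = inhibition above a limit from the primary screen, the mean over all compounds plus 3 SD, cut at about 19% in these data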;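 note: inhibitors free the probe so polarization falls as inhibition rises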
Numbers stand for hits; – = inactive; ? = inconclusive; · = no result given.

SMILES | MEX-5 binding | Fam108B inh | LYPLA2 counter | PME-1 primary | LYPLA1 counter | PREPL inh | others
CN1CCC(NC(=O)CCc2ccccc2)CC1 | – | – | – | – | – | –
CSc1ccc(C(=O)C2CCCN(C(=O)c3ccc4c(c3)OCO4)C2)cc1 (stereo not drawn) | – | – | – | – | – | –
CCOC(=O)CSc1nnc(Cn2nnc(-c3ccccc3)n2)n1CC | – | – | – | – | – | –
COc1ccc(N2C(=O)C(Cl)=C(Nc3ccccc3O)C2=O)cc1 | -34 | – | – | – | – | –
Cc1ccc(Nc2ccc([N+](=O)[O-])ccc2=O)cc1 | -28 | – | – | – | – | –
COC(=O)N/N=C/c1cc(N=Nc2ccccc2)ccc1O | – | – | – | – | – | –
Nc1ccc(Br)c2c1C(=O)c1ccccc1C2=O | – | – | – | 26 | – | –
CC(NC(=O)CN1c2cccc3cccc(c23)S1(=O)=O)c1ccc(S(N)(=O)=O)cc1 (stereo not drawn) | – | – | – | – | – | –
CC(C)NC(=S)N=Nc1c(O)[nH]c2ccc(C(C)C)cc12 | – | – | – | 29 | – | –
CCC1Sc2ccc(S(=O)(=O)CCC(=O)Nc3cc(C)ccn3)cc2NC1=O (stereo not drawn) | – | – | – | – | – | –
O=C1CC(N(O)c2ccccc2)C(=O)N1c1cc(Cl)cc(Cl)c1 (stereo not drawn) | · | – | – | 34 | – | –
CS(=O)(=O)N1CCC(C(=O)Nc2cc(Cl)ccc2Cl)CC1 | · | – | – | – | – | –
CC1=Nc2ccc(C)cc2/C1=C/c1c(N)n2nc(CC(=O)N3CCOCC3)sc2nc1=O | -52 | – | – | – | – | –
CCOc1cc(/C=C2\C(=N)N3N=C(S(=O)(=O)CC)SC3=NC2=O)ccc1OC(=O)c1ccco1 | – | – | – | – | – | –
CC(C)C(OC(=O)c1cccs1)C(=O)NCCc1ccccc1 (stereo not drawn) | – | – | – | – | – | –
COc1ccc(N/C(=C(/C(Cl)=C(Cl)Cl)[N+](=O)[O-])n2nnc3ccccc32)cc1 | -42 | – | – | – | – | –
Cc1ccc2[nH]c3c(c2c1)CN(C(=O)CN1CCCc2ccccc21)CC3 | – | – | – | – | – | –
COCCCNC(=O)C(=O)NC1CCCCCC1 | · | – | – | – | – | –
CS(=O)(=O)c1ccc(Cl)c(NC(=O)COC(=O)CNC(=O)c2cccs2)c1 | – | – | – | – | – | –
Cc1cc(C(=O)N/N=C/c2cc(N=Nc3ccccc3)ccc2O)n[nH]1 | – | 20 | – | – | – | – | Fam108b confirm=–
CCOc1ccc(NC(=O)C(c2ccccn2)N(C(=O)CCl)c2ccc(OC)cc2)cc1 (stereo not drawn) | – | – | – | – | – | –
CCCn1c(N)c(N(CCOC)C(=O)Cc2ccc(S(=O)(=O)N3CCOCC3)s2)c(=O)[nH]c1=O | -26 | – | – | – | – | –
COc1ccc(C2C(C(C)=O)=C(C)N=c3s/c(=C\c4ccco4)c(=O)n32)c(OC)c1 (stereo not drawn) | – | – | – | – | – | –
C/C(N)=C(/C#N)C(=O)CSc1ncnc2ccccc12 | -39 | – | – | – | – | –
COc1ccc(OC)c(Nc2nc(-c3sc(N)nc3C)cs2)c1 | – | 21 | – | – | – | – | Fam108b confirm=–
SMILES | MEX-5 binding | Fam108B inh | LYPLA2 counter | PME-1 primary | LYPLA1 counter | PREPL inh | others
CCOc1cc(/C=C(/C#N)c2nc3ccccc3[nH]2)ccc1OCc1ccc(C(=O)O)o1 | – | – | – | – | – | 59
O=C(c1ccccc1F)N1CCN(Cc2nc3sc4c(c3c(=O)[nH]2)CCCC4)CC1 | – | – | – | 27 | – | –
CCCC(=NCc1ccccc1)C1=C(O)C(C(=O)OC)C(C)(C)CC1=O (stereo not drawn) | – | – | – | – | – | –
COCCn1c(=NC(=O)CN2C(=O)CCC2=O)sc2cc(S(N)(=O)=O)ccc21 | – | – | – | – | – | –
Cc1cc(C)c(NC(=O)COC(=O)c2cccc3c2C(=O)c2ccccc2C3=O)c(C)c1 | – | – | – | 46 | – | –
CCOc1ccc(C(=O)NCC(=O)NC(C)CCc2ccccc2)cc1OCC (stereo not drawn) | – | · | · | · | · | ·
CN1/C(=C/C=C(C#N)C#N)C(C)(C)c2ccccc21 | -87 | – | – | 51 | – | –
COc1ccc(/C=C/c2nc3sc4c(c3c(=O)o2)CCC4)cc1 | -30 | – | – | – | – | –
COc1ccc(/C=N/NC(=O)c2ccc(NC(=O)c3cccc([N+](=O)[O-])c3)cc2)c(C(=O)O)c1OC | – | – | – | – | – | –
CSc1ccc(/C=C(/Sc2nnc(-c3ccccc3)o2)C(=O)O)cc1 | – | – | – | – | – | –
CCOCC(=O)Nc1ccc(F)c(F)c1 | – | – | – | – | – | –
COC(=O)N/N=C/c1cc(N=Nc2ccccc2Cl)ccc1O | – | 22 | – | – | – | – | Fam108b confirm=–
COc1ccc(S(=O)(=O)N(C)CC(=O)N2CCCCCC2)cc1OC | – | – | – | – | – | –
CC1=C(C#N)C(=O)N(C2CCS(=O)(=O)C2)C(=O)/C1=C\c1ccco1 (stereo not drawn) | -99 | 65 | – | – | – | –
O=C1c2ccccc2C(=O)c2c(Nc3ccc(CCO)cc3)ccc(O)c21 | – | – | 27 | 29 | – | –
COCCn1c(C)cc(C(=O)COC(=O)c2ccc(Cl)c(S(N)(=O)=O)c2)c1C | – | 25 | – | – | – | –
CCC(=O)Nc1ccc(C(=O)Nc2cccc(C)n2)cc1 | – | – | – | – | – | –
COc1ccccc1N1CCN(C(=O)C2CCN(S(=O)(=O)c3ccc(C)cc3)CC2)CC1 | – | – | – | 41 | – | –
Cc1ccc(C2C(C(=O)c3cccs3)=C(O)C(=O)N2c2nnc(C)s2)cc1 (stereo not drawn) | -67 | – | – | – | – | –
CC(=O)Nc1ccc(NC(=O)C2CCCN2/C=C/C(=O)C(F)(F)F)cc1 (stereo not drawn) | – | – | – | – | – | –
Cc1ccc(S(=O)(=O)N2CCN(C(=O)Cn3cnc4c3c(=O)n(C)c(=O)n4C)CC2)cc1C | · | · | – | 42 | – | –
Cc1nnc(N2C(=O)C(O)=C(C(=O)c3ccco3)C2c2ccc(F)cc2)s1 (stereo not drawn) | -27 | – | – | – | – | –
CC1=NN(C(N)=S)C(=O)C1N=Nc1cccc2ccccc12 (stereo not drawn) | – | 23 | – | – | – | –
COc1ccc(-n2nc(C(=O)NCC(=O)N3CCOCC3)c3ccccc3c2=O)cc1OC | – | – | – | – | – | –
COc1cc(/C=C(\C#N)c2nc3ccccc3[nH]2)ccc1OC(=O)c1ccco1 | – | – | – | – | – | 80
CCNC(=O)C(=O)NCCC1CCCCN1S(=O)(=O)c1cccs1 (stereo not drawn) | – | – | – | – | – | –
Cc1c(Br)c([N+](=O)[O-])nn1CC(=O)N1CCc2ccccc2C1 | – | – | – | – | – | –
